{"source": "PubChem BioAssay AID540359", "about": "(Broad Institute, 2011)", "note": "Entries with a potency or affinity are not part of this list. Active and inactive are the calls of the source. How the calls were made is not given here.", "data": [{"biological_target": "UDP-galactopyranose mutase (Mycobacterium tuberculosis (strain ATCC 25618 / H37Rv)) (UniProt P9WIQ1)", "sequence (P9WIQ1 whole entry, looked up)": "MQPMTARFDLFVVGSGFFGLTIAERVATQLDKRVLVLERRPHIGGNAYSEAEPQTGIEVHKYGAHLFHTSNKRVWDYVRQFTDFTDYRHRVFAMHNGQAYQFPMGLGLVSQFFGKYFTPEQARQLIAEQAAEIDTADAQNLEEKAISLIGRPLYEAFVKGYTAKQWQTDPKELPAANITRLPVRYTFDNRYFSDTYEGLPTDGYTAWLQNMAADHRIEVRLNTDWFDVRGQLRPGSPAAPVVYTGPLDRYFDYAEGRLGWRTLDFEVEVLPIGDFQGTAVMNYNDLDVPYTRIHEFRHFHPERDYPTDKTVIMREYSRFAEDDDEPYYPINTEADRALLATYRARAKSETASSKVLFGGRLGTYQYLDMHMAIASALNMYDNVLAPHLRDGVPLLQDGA", "assay": "UDP galactopyranose mutase inhibitors, Mycobacterium tuberculosis, cherry pick dose confirmation (AID 540359)", "settings": "purified UGM enzyme, plate reader activity; series mostly up to 50 µM", "values": [{"smiles": "COc1cc(OC)cc(C(=O)Nc2cc(C)nn2-c2ccccc2)c1", "outcome": "inactive"}, {"smiles": "CC(N)=Nc1ccc([N+](=O)[O-])cc1", "outcome": "inactive"}, {"smiles": "CN(CC(=O)NC1CC1)S(=O)(=O)c1ccc(Br)cc1", "outcome": "inactive"}, {"smiles": "COc1ccccc1N1CCN(C2CCCN(C(=O)CCC(=O)N(C)C)C2)CC1", "note": "(configuration not stated)", "outcome": "inactive"}, {"smiles": "COc1ccc(N=Cc2c(O)n(-c3cccc(C)n3)c(=O)c3ccccc23)c(OC)c1", "outcome": "inactive"}, {"smiles": "Cn1cccc1C(=O)NC(=O)COC(=O)CC12CC3CC(CC(Br)(C3)C1)C2", "outcome": "inactive"}, {"smiles": "COc1cccc(C(=O)OCC(=O)NCc2ccc3c(c2)OCO3)c1OC", "outcome": "inactive"}, {"smiles": "COc1cc2c3nnc(-c4ccc(F)cc4)c-3cn(Cc3ccc(C)cc3)c2cc1OC", "outcome": "inactive"}, {"smiles": "O=C(Cc1cccs1)Nc1cc(SCCO)cc([N+](=O)[O-])c1", "outcome": "inactive"}, {"smiles": "COc1ccccc1N1N=C(C(=O)c2ccccc2)C2C(=O)N(c3ccc(Br)cc3)C(=O)C21", "note": "(configuration not stated)", "outcome": "inactive"}, {"smiles": "COc1ccc(-n2c(O)c(/C=C3\\C=Nc4ccc(Br)cc43)c(=O)[nH]c2=O)cc1", "outcome": "inactive"}, {"smiles": "O=C(Nc1nccs1)c1ccc(-c2ccc([N+](=O)[O-])cc2)o1", "outcome": "inactive"}, {"smiles": "O=C(COC(=O)CN1C(=O)NC2(CCCC2)C1=O)NCc1ccc(Cl)cc1Cl", "outcome": "inactive"}, {"smiles": "Cn1nc(C(=O)Nc2cc(Cl)ccc2N2CCCC2)c2ccccc2c1=O", "outcome": "inactive"}, {"smiles": "COc1cc2c3nnc(-c4ccccc4)c-3cn(Cc3ccccc3F)c2cc1OC", "outcome": "inactive"}, {"smiles": "CCOC(=O)/C(C#N)=C1\\CC2CCC1(C)C2(C)C", "note": "(configuration not stated)", "outcome": "inactive"}, {"smiles": "O=S(=O)(Nc1cccnc1Cl)c1ccc(F)cc1", "outcome": "inactive"}]}]}
